Experimental data from PubChem BioAssay (NCI).
Compounds without any hit were thinned out: in the full panel of roughly 83,000, 20% have a hit.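 For each line, cells grew in 96-well plates with the test compound present at a single concentration for 48 hours.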 The source made the active and inactive calls. How the source made its calls: active means growth percent below 10; inactive means the rest.

tested on: UACC-257 melanoma; assay: NCI-60 one-dose screen, 48 h (100 = growth as untreated, 0 = no growth, -100 = all killed); conditions: 10 µM unless noted

Compound | growth
COc1cc2oc(-c3cccc(NC(=O)c4cc(N)ccc4Cl)c3)cc(=O)c2c(OC)c1OC | 127% (inactive)
CC(C)(C)n1cc(-c2ccnc(NCCCNS(=O)(=O)c3cccc(F)c3)n2)c(-c2ccc(Cl)c(O)c2)n1 | 114% (inactive)
COc1cccc2cc(-c3cc4ccccc4[nH]3)/c(=N\NC(=O)c3ccc(Cl)cc3)oc12 | 17.4% (inactive)
Nc1nc(Nc2ccccc2SSc2ccccc2Nc2nc(N)nc(-c3ccc4ccccc4c3)n2)nc(-c2ccc3ccccc3c2)n1 | 112% (inactive)
O=C(CN1CCN(c2cc(=O)n(-c3ccccc3)c3ccccc23)CC1)Nc1nc(-c2ccccc2)cs1 | 48.5% (inactive)
CC(Nc1c(C#N)cnc2ccc(-c3cnc(N)nc3)cc12)c1ccccc1 (stereo not drawn) | 34.1% (inactive)
CC(=O)Nc1cccc(Nc2nc(N[C@H](C)c3ccccc3)c3ccccc3n2)c1 | 58.6% (inactive)
CNC1CCc2c(sc(NC(=O)c3ccc(C(C)(C)C)cc3)c2C(N)=O)C1 (stereo not drawn) | 56.2% (inactive)
COc1cc(OC)cc(C(=O)Nc2cccc(C#Cc3cccc4[nH]nc(N)c34)c2)c1 | 53.4% (inactive)
COc1c(N2CC3CCCNC3C2)c(F)cc2c(=O)c(C(=O)N/N=C/c3ccccc3)cn(C3CC3)c12 (stereo not drawn) | 106% (inactive)
COc1ccccc1-n1cc(C#N)c(N)c1C(=O)c1ccc(Br)cc1 | 72.5% (inactive)
Nc1nc(-c2cccc([N+](=O)[O-])c2)c(N=Nc2ccccc2)s1 | 93.4% (inactive)
COc1ccc(-c2nc3ccc(-c4nnc(SCC(=O)Nc5ccc(C(=O)/C=C/c6ccc(Cl)cc6)cc5)o4)cc3[nH]2)cc1 | 107% (inactive)
